Reference: PubChem BioAssay (NCI)
The panel holds about 79,000 compounds, 15% with a hit somewhere; the sample as a whole holds those more often. Values without a mark were called inactive. Active and inactive are the calls of the source. Rule as the data show it: active = growth inhibition above about 70%; inactive = the rest.

How the values were obtained:
[1] = NCI Yeast Anticancer Drug Screen. Data for the rad50 strain (AID 155);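 also: 0% = growth of vehicle-only cultures of the same strain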; details: S. cerevisiae rad50 strain growth inhibition, stronger effect = higher value
Outline: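 Compounds were tested on a yeast strain with an engineered DNA damage repair alteration; the reported value is growth inhibition normalised to vehicle treatment.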

[2] = NCI Yeast Anticancer Drug Screen. Data for the mec2-1 strain (AID 157); details: S. cerevisiae mec2-1 strain, stronger effect = higher value
Outline: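 Strain: mec2-1 (DNA repair/cell cycle alteration). Compound exposure, then growth measured; inhibition expressed relative to vehicle.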

[3] = NCI Yeast Anticancer Drug Screen. Data for the sgs1 mgt1 strain (AID 161);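 also: 0% = growth of cultures given vehicle only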; details: S. cerevisiae sgs1 mgt1 strain, stronger effect = higher value
Outline: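 Genetically altered yeast, compound exposure, growth inhibition relative to vehicle.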

[4] = NCI Yeast Anticancer Drug Screen. Data for the cln2 rad14 strain (AID 165);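 also: 0% = growth equal to vehicle treated cultures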; details: S. cerevisiae cln2 rad14 strain, stronger effect = higher value
Outline: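 Compounds are applied to the cln2 rad14 yeast strain, and growth is then compared with that of vehicle-treated cultures to give inhibition.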

[5] = NCI Yeast Anticancer Drug Screen. Data for the bub3 strain (AID 167); details: S. cerevisiae bub3 mutant strain, stronger effect = higher value
Outline: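 Growth of a checkpoint-deficient yeast mutant is measured after compound exposure. Values represent inhibition relative to vehicle.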

[6] = NCI Yeast Anticancer Drug Screen. Data for the mlh1 rad18 strain (AID 175); details: S. cerevisiae mlh1 rad18 strain growth inhibition, stronger effect = higher value
Outline: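 Read-out is yeast growth inhibition, calculated against vehicle-only controls. The compound was applied to a strain engineered with DNA damage repair alterations.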

[7] = at 5.0 µM (retest, dose inferred, filed as 0.5)
[8] = at 50.0 µM (retest, dose inferred, filed as 5.0)

Structure (SMILES)	growth inhibition [1, 7]	growth inhibition [1, 8]	growth inhibition ([1]; at 50.0 µM)	growth inhibition [2, 7]	growth inhibition [2, 8]	growth inhibition ([2]; at 50.0 µM)	growth inhibition [3, 7]	growth inhibition [3, 8]	growth inhibition ([3]; at 50.0 µM)	growth inhibition [4, 7]	growth inhibition [4, 8]	growth inhibition ([4]; at 50.0 µM)	growth inhibition [5, 7]	growth inhibition [5, 8]	growth inhibition ([5]; at 50.0 µM)	growth inhibition [6, 7]	growth inhibition [6, 8]	growth inhibition ([6]; at 50.0 µM)
O=C(NCCCCCCNC(=O)n1cc(F)c(=O)[nH]c1=O)NCCCOCCOCCOCCOCCOCCOCCOCCOCCOCCOCCOCCOCCOCCOCCOCCOCCOCCOCCOCCOCCOCCCNC(=O)C(O)C(O)C(O)C(O)CO (stereo unspecified)	6%	31%	42.2%	4%	60%	82% (active)	23%	87% (active)	76.8% (active)	33%	8%	24.4%	11%	34%	-4.9%	7%	35%	-10.8%
N#[N+]c1ccc2c(S(=O)(=O)Oc3ccc(C(=O)c4ccccc4)c(OS(=O)(=O)c4cccc5c([O-])c([N+]#N)ccc45)c3)cccc2c1[O-]	-10%	46%	82.5% (active)	-7%	33%	85.3% (active)	1%	59%	77.2% (active)	36%	45%	84% (active)	-3%	31%	77.1% (active)	-13%	4%	72.7% (active)
c1ccc(C[n+]2cccc(-c3cc4ccccc4[nH]3)c2)cc1	12%	14%	-21.7%	0%	-42%	-24.6%	-9%	17%	-45.2%	-46%	-23%	77.3% (active)	-17%	-9%	-43.5%	-1%	13%	-3.55%
O=C1C(c2ccccc2)=[N+]([O-])c2ccccc21	2%	39%	87.4% (active)	1%	98% (active)	98% (active)	-2%	92% (active)	98.2% (active)	0%	12%	73.5% (active)	29%	80% (active)	99.2% (active)	4%	92% (active)	76.3% (active)
CC1OC2CC(=O)OC2C2=C1C(=O)c1c(O)cccc1C2=O (stereo unspecified)	99% (active)	99% (active)	91.8% (active)	100% (active)	99% (active)	93% (active)	99% (active)	99% (active)	92.6% (active)	99% (active)	99% (active)	91.4% (active)	99% (active)	99% (active)	91.4% (active)	99% (active)	99% (active)	91.7% (active)
C[N+](C)=c1ccc2nc3c(cc(NCCCNc4cc5oc6cc(=[N+](C)C)ccc-6nc5c5ccccc45)c4ccccc43)oc-2c1	-28%	79% (active)	75.8% (active)	-7%	80% (active)	51%	-15%	70% (active)	67.5%	-29%	53%	39.5%	-18%	72% (active)	64%	-15%	74% (active)	65.1%
Nc1ccccc1OCC(O)CN1CCN(Cc2ccccc2)CC1 (stereo unspecified)	-7%	23%	72.1% (active)	-4%	15%	41%	-11%	42%	75.6% (active)	-4%	17%	16%	-1%	9%	23.9%	14%	55%	22.5%
COc1ccc(C(=O)Cc2nc3nnc(NC(=O)Nc4ccc(Cl)cc4)n3nc2CC(=O)c2ccc(OC)cc2)cc1	2%	96% (active)	93.1% (active)	7%	98% (active)	94.9% (active)	1%	98% (active)	94.8% (active)	-1%	97% (active)	93.5% (active)	7%	98% (active)	96.2% (active)	4%	97% (active)	95.1% (active)
COC(=O)c1cc(C)c2sc3ccccc3c2c1C	-13%	29%	73.1% (active)	-8%	23%	5.3%	-7%	51%	75.2% (active)	-8%	16%	-24.1%	-21%	21%	31.4%	-3%	38%	61.5%
O=C1C2(Cl)C(Cl)=C(Cl)C1(Cl)C1(Cl)C(Cl)=C(Cl)C(=O)C21Cl (stereo unspecified)	55%	88% (active)	98.2% (active)	45%	92% (active)	54.2%	45%	92% (active)	39.8%	19%	89% (active)	76.4% (active)	21%	92% (active)	28.4%	66%	90% (active)	61.2%
CCC(c1ccc(O)cc1)C(CC)c1ccc(O)c(O)c1 (stereo unspecified)	16%	98% (active)	99.6% (active)	12%	99% (active)	99.5% (active)	13%	99% (active)	99.5% (active)	-2%	99% (active)	99.4% (active)	10%	98% (active)	99.5% (active)	12%	97% (active)	99.5% (active)
O=C(Nc1ccc(S(=O)(=O)NC2CCCCC2)cc1)OC1CCCCC1	14%	95% (active)	92.9% (active)	30%	98% (active)	93.4% (active)	66%	92% (active)	94.3% (active)	-10%	93% (active)	93.7% (active)	10%	95% (active)	92.3% (active)	11%	95% (active)	94% (active)
CC(NNC(=S)N(C)C1CCCCC1)c1cc2ccccc2cn1 (stereo unspecified)	48%	92% (active)	86.8% (active)	55%	94% (active)	75.3% (active)	97% (active)	94% (active)	85.5% (active)	94% (active)	92% (active)	79.8% (active)	94% (active)	95% (active)	84% (active)	51%	93% (active)	83% (active)
Cc1ccc(N=C=C(c2ccccc2)c2ccccc2)cc1	12%	46%	67.5%	26%	39%	59.3%	17%	70% (active)	65.8%	9%	35%	48%	28%	58%	67.2%	30%	77% (active)	71.2% (active)
COC(=O)c1cc(OC)c(OC)c(OC)c1	4%	72% (active)	4.25%	1%	18%	-0.5%	2%	29%	-13.1%	2%	60%	-23.3%	2%	70% (active)	36.9%	-1%	48%	0.25%
Cc1ccc(O)c(Cc2ccccc2Cl)c1	-2%	99% (active)	99.3% (active)	-7%	99% (active)	99.3% (active)	-4%	98% (active)	99.5% (active)	-19%	99% (active)	99% (active)	-13%	99% (active)	92.7% (active)	-5%	99% (active)	99% (active)
O=[N+]([O-])c1ccc(NCc2ccccc2)c([N+](=O)[O-])c1	-8%	69%	14.6%	-16%	55%	31.1%	4%	72% (active)	60.6%	-10%	62%	-166%	19%	86% (active)	72.7% (active)	-2%	80% (active)	68%
